The values below come from PubChem BioAssay (NCI).

The structures appear in SMILES notation. Compounds without any hit were thinned out: in the full panel of roughly 83,000, 20% have a hit.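 Results are percent growth after 48 hours of single-concentration exposure. 100 means growth as in untreated cells, lower positive values show inhibition; negative values down to -100 show cell death.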 Values without a mark were called inactive. Active and inactive are the calls of the source. The calls were made as follows: active = growth percent below 10; inactive = the rest.

Common to all, as to test: NCI-60 one-dose screen, 48 h (100 = growth as untreated, 0 = no growth, -100 = all killed)
Assay [1] relates to A549/ATCC NSCLC. As to conditions: 10 µM unless noted.
Assay [2] has as its system K-562 leukemia. Particulars: 10 µM unless noted.
The test system of assay [3] is SF-295 CNS. Particulars: 10 µM unless noted.
The test system of assay [4] is SF-539 CNS. As to conditions: 10 µM unless noted.
Assay [5] deals with UACC-257 melanoma. As to conditions: 10 µM unless noted.
In assay [6] the test system is HCT-15 colon. Particulars: 10 µM.
Assay [7] relates to HT29 colon. Particulars: 10 µM unless noted.
Assay [8] has as its system SNB-75 CNS. Particulars: 10 µM unless noted.
The test system of assay [9] is PC-3 prostate. Particulars: 10 µM unless noted.
Assay [10] relates to SK-MEL-5 melanoma. Particulars: 10 µM unless noted.
The subject of assay [11] is SK-MEL-2 melanoma. As to conditions: 10 µM unless noted.
For assay [12], the system named is ACHN renal. Particulars: 10 µM unless noted.
Assay [13] deals with A498 renal. As to conditions: 10 µM unless noted.
In assay [14] the test system is HL-60(TB) leukemia. As to conditions: 10 µM unless noted.
Assay [15] relates to OVCAR-8 ovarian. Particulars: 10 µM unless noted.
Assay [16] relates to OVCAR-4 ovarian. Particulars: 10 µM unless noted.
The subject of assay [17] is HS 578T breast. As to conditions: 10 µM unless noted.
The test system of assay [18] is T-47D breast. As to conditions: 10 µM unless noted.
Assay [19] relates to HCC-2998 colon. Particulars: 10 µM unless noted.
For assay [20], the system named is IGROV1 ovarian. As to conditions: 10 µM.

As for `CC(/C=N/N=C(N)N)=N/N=C(N)N`, the growth was 106% in [1]; 82.1% in assay [2]; 93.6% in assay [3]; 73.9% in assay [4]; 113% in assay [5]; 98% in assay [6]. Besides, the growth in [7] is 91.8%; in assay [8] it was 71.5%; in assay [9] it was 108%; in assay [10], 107%; in assay [11], 14.8%; in assay [12], 94.5%. Further, the growth in assay [13] was 90.2%; in [14], 84.5%; in [15], 77.8%; in [16], 91.9%; in assay [17], 88.6%; in assay [18], 60.1%. Also, the growth in [19] was -14.8% (active).
On to `CCCCCN(CCCCC)CC(O)c1ccc(C)c(Cl)c1` (stereo not drawn), for which the growth in assay [1] is 92.7%; in assay [2] it was 92.5%; in assay [3] it was 87%; in assay [4], 101%; in assay [5] it was 95.4%; in assay [6], 99.9%. The growth in assay [7] is 79%; in assay [8] it was 90.9%; in [9], 91.8%; in [10] it was 103%; in assay [11], 101%; in [12] it was 92.7%. In addition, the growth in [13] is 78.5%; in [14] it was 116%; in [15], 102%; in [16], 105%; in [20], 92.2%; in assay [17], 102%. The growth in [18] is 91.2%; in assay [19], 107%.
In the case of `c1ccc2nc(OCCN3CC3)ccc2c1`, the growth is 74.1% in assay [1]; 26.8% in assay [2]; 75.8% in [3]; 97.5% in assay [4]; 59% in assay [5]; 86.5% in assay [6]. In addition, the growth was 43.8% in [7]; 77% in [8]; 98.6% in assay [10]; 96.3% in [11]; 88% in assay [12]; 102% in assay [13]. In addition, the growth in assay [14] was 72.7%; in assay [15] it was 78.2%; in assay [16] it was 75.3%; in assay [20], 35.1%; in assay [17] it was 98.3%; in [18], 80.3%. In addition, the growth in assay [19] is 86.7%.
As for `CCCCNCCc1ccccn1`, the growth is 100% in [1]; 90.4% in assay [2]; 100% in assay [3]; 109% in [4]; 94.5% in assay [5]; 102% in assay [6]. The growth in [7] is 102%; in [8], 104%; in assay [9] it was 96%; in assay [10], 111%; in assay [11], 87.3%; in [12], 101%. Also, the growth in assay [13] was 95.5%; in assay [14] it was 99.1%; in [15], 102%; in assay [16], 106%; in [20] it was 116%; in assay [17], 107%. Moreover, the growth in assay [18] was 97.2%; in assay [19], 114%.
For the molecule `COC(C)(C)CCC[C@H](C)C/C=C/C(C)=C/C(=O)OC(C)C`, the growth is 98.5% in [1]; 85.3% in [2]; 98.2% in assay [3]; 118% in [4]; 101% in assay [5]; 101% in assay [6]. Moreover, the growth is 88% in [7]; 118% in [8]; 88.7% in assay [9]; 97.1% in assay [11]; 109% in assay [12]; 110% in assay [13]. In addition, the growth in [14] was 79.8%; in [15] it was 98.2%; in assay [16] it was 90%; in assay [20], 99.7%; in assay [17], 119%; in assay [18], 75.7%. The growth in [19] is 101%.
Turning to `CCCCn1cc(C(=O)/C(C#N)=C/c2cc3ccccc3nc2Cl)c2cc(OC)ccc21`, the growth in assay [1] is 102%; in [2], 47.5%; in assay [3] it was 95.9%; in [4], 89%; in assay [5], 98.5%; in assay [6] it was 94.3%. Moreover, the growth in assay [7] is 89.9%; in [8], 75.4%; in assay [9] it was 87.7%; in assay [11], 115%; in assay [12], 79%; in assay [13] it was 94.8%. Further, the growth was 75.1% in [15]; 95.5% in assay [16]; 61.2% in [20]; 88.6% in assay [17]; 80.4% in assay [18]; 96.8% in [19].
For the molecule `N#CC1=C(N)Oc2cc3c(cc2C1c1cccs1)OCO3` (stereo not drawn), the growth was 36.8% in [1]; 4.03% (active) in assay [3]; 0.18% (active) in assay [4]; 60.8% in assay [5]; 35.5% in assay [6]; 8.98% (active) in [7]. Further, the growth was -14.9% (active) in [8]; 24% in [9]; 16.2% in assay [10]; 21.2% in assay [11]; 57.4% in assay [12]; 7.63% (active) in assay [13]. Moreover, the growth in assay [14] is -28.6% (active); in assay [15] it was 35.1%; in assay [16] it was 52.8%; in [20], 35.3%; in [17] it was 24.6%; in assay [18], 42.8%. Besides, the growth in assay [19] is 39.5%.
As to `CCCCN(CCCC)CC(O)c1ccccc1` (stereo not drawn), the growth is 104% in [1]; 103% in assay [2]; 103% in assay [3]; 114% in assay [4]; 106% in assay [5]; 104% in [6]. For the same molecule, the growth is 109% in assay [7]; 91.5% in [8]; 111% in assay [9]; 118% in [10]; 115% in assay [11]; 102% in assay [12]. Also, the growth in assay [13] is 82.6%; in [14], 111%; in [15], 109%; in assay [16], 95.4%; in [20], 115%; in [17], 97.5%. The growth in [18] was 127%; in assay [19] it was 102%.
Consider `CC1(C)N=C(N)N=C(N)N1c1ccc(OCCCCOc2ccc(S(=O)(=O)F)cc2)c(Cl)c1`, for which the growth in assay [1] was 11.2%; in assay [2] it was 16.8%; in assay [3], 16.3%; in assay [4], 12.2%; in [6], 32.8%; in [7] it was 8.74% (active). The growth in assay [8] was 38.3%; in [9] it was 5.85% (active); in assay [10] it was 9.68% (active); in assay [11] it was 38.6%; in [12], 25.2%; in assay [13] it was 29.3%. Besides, the growth was 19.3% in [14]; 13.5% in assay [15]; 57% in assay [16]; 33.1% in [20]; 60.3% in assay [17]; 25.9% in assay [18]. The growth in assay [19] is 32.4%.
